HCV NS3h FP: hepatitis C NS3 helicase inhibition, primary screen | NS3h Cy5-dT15 DNA binding, fluorescence polarization | inhibition, % at 100 µM | hit rate 1.6% among 16,000;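 active means inhibition above the average over every tested compound plus 3 SD, cut at about 40% in these data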
Cy5 interf NS3h: enhances or quenches Cy5 fluorescence in NS3h assay; Cy5-dT15 DNA with NS3h, fluorescence interference; actives lie on both sides; signal over control mean, under 1 quenches; fluorescence interference ratio at 100 µM; hit rate 6% among 16,000;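 active means compound fluorescence over control fluorescence at most 0.8, a quencher, or at least a set upper limit, an enhancer; inactive means ratio between 0.8 and the set upper limit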
NS3h confirm: confirmation of hepatitis C virus NS3 helicase inhibitors; hit rate 20% among 240; shares compounds with HCV NS3h FP; AID 720485; inhibition, % at 100 µM; NS3h binding to Cy5-dT15 DNA, fluorescence polarization;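 active means percent inhibition of 50% or more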
SSB FP counter: counter-screen for HCV NS3 helicase inhibitors: E. coli SSB binding. AID 720486. hit rate 40% among 240. E. coli SSB binding Cy5-dT15, fluorescence polarization. shares compounds with HCV NS3h FP. inhibition, % at 100 µM;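 active means inhibition of at least 50%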;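 further: displacers lower Cy5 polarization so higher inhibition means more SSB displaced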
Target sequence (P0AGE0 whole entry, looked up): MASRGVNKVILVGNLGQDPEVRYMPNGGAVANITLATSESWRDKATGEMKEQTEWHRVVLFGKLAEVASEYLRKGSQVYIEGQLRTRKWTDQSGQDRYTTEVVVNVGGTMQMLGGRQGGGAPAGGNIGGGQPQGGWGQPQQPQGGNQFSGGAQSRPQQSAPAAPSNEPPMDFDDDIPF
Cy5 SSB interf: Cy5 fluorescence interference in NS3h counter-screen; shares compounds with HCV NS3h FP; Cy5-dT15/E. coli SSB fluorescence interference; actives lie on both sides; fluorescence interference ratio at 100 µM; hit rate 8% among 240;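 active means fluorescence interference ratio at or above 1.2, signal boosting, or at or below 0.8, signal quenching; inactive means ratio between 0.8 and 1.2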;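 further: ratio of compound well signal to mean negative control signal so 1 means no effect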
Cy5 fluor confirm: Cy5 fluorescence interference, confirmation counter-screen | shares compounds with HCV NS3h FP | AID 720489 | hit rate 44% among 240 | Cy5-dT15 DNA/NS3h fluorescence interference counterscreen | fluorescence interference ratio at 100 µM, hits read low;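 active means fluorescence interference ratio at or below 0.8 quencher or at or above a set limitenhancer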;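 further: ratio of compound fluorescence to mean of negative controls so 1 means no interference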
An asterisk follows results filed as active; x = no result shown. Rows were chosen to be rich in hits. Some 6.8% of all compounds tested hit in one or more screens of this group.

SMILES	HCV NS3h FP	Cy5 interf NS3h	NS3h confirm	SSB FP counter	Cy5 SSB interf	Cy5 fluor confirm
O=[N+]([O-])c1ccc(N2CCN(S(=O)(=O)c3ccc(Cl)cc3)CC2)cc1N1CCOCC1	16	0.95	x	x	x	x
CC1=C(C#N)c2nc(N)c(C#N)c(C)c2/C1=C/c1ccc(-c2cccc(C(=O)O)c2)o1	121*	1.1	71*	152*	0.86	0.99
COc1cc(C=C2C(=O)NC(=S)NC2=O)ccc1OCCC(C)C	8	0.99	x	x	x	x
O=C1NN(c2ccccc2)C(=O)/C1=C/c1cccc(Cl)c1Cl	47*	0.99	x	x	x	x
O=C1NC(=O)N(c2ccc(Cl)cc2)C(=O)/C1=C/c1cc(I)c(O)c([N+](=O)[O-])c1	78*	1	43	92*	0.92	0.96
C=C(C)C(=O)Oc1ccc(N2C(=O)C=CC2=O)cc1	81*	1	55*	4	0.93	0.92
O=C(Nc1ccccc1)Nc1nnc(SCc2ccc(F)cc2)s1	17	0.99	x	x	x	x
CC(NC(=O)c1cc2nc(-c3ccco3)cc(C(F)(F)F)n2n1)C1CC2CCC1C2 (stereo not drawn)	20	0.7*	x	x	x	x
Cc1ccc(S(=O)(=O)NC(=O)N2CCN(Cc3ccccc3)CC2)cc1	4	1.1	x	x	x	x
O=C1C(=Cc2ccccc2)C(=O)c2ccccc21	46*	1	26	-3	1	0.78*
COc1ccc(/C=N\n2cnnc2)cc1Br	-15	1	x	x	x	x
CCOc1ccccc1-n1c(O)c(C=C2C=CC=N2)c(=O)[nH]c1=O	21	0.91	x	x	x	x
COc1cccc(N2C(=O)/C(=C/c3cccs3)SC2=S)c1	7	1.1	x	x	x	x
NC1=NC(=O)/C(=C\c2ccc(-c3ccc([N+](=O)[O-])cc3)o2)S1	-2	1.2*	x	x	x	x
Cc1ccc(CNC(=O)C(=O)N2CCCC2)cc1	4	1.3*	x	x	x	x
O=[N+]([O-])c1ccc2c(c1)S(=O)(=O)N=C2Nc1cccc(Cl)c1	-10	0.73*	x	x	x	x
O=C1C2C3C=CC(C3)C2C(=O)N1c1ccc([N+](=O)[O-])cc1Br (stereo not drawn)	4	0.99	x	x	x	x
Cc1ccc(N2C(=O)NC(=O)/C(=C\c3ccc(-c4ccc(C)c([N+](=O)[O-])c4)o3)C2=O)cc1	61*	1.1	2	24	0.96	0.89
CCOC(=O)C1=C(C)N=C2SCC(=O)N2C1c1ccc(C)cc1 (stereo not drawn)	1	0.91	x	x	x	x
COc1ccc(C)cc1NC(=O)C(=O)NCCc1ccc(OC)c(OC)c1	14	0.97	x	x	x	x
O=C(O)CN1C(=O)/C(=C/c2ccccc2OCc2ccc([N+](=O)[O-])cc2)SC1=S	24	1.1	x	x	x	x
O=C1/C(=C/c2ccc(Br)o2)SC(=S)N1c1cccc(C(F)(F)F)c1	3	0.86	x	x	x	x
C=CCN1C(=O)/C(=C\c2ccc(C=O)cc2)SC1=S	10	1.1	x	x	x	x
O=C1N=c2ccc([N+](=O)[O-])cc2=C1c1sc(NS(=O)(=O)c2ccccc2)nc1O	41*	1	15	101*	0.87	0.75*
CC1=NN(c2ccc(C(=O)O)cc2)C(=O)/C1=C\c1ccc(-c2cccc(C(=O)O)c2)o1	31	1	x	x	x	x
SMILES	HCV NS3h FP	Cy5 interf NS3h	NS3h confirm	SSB FP counter	Cy5 SSB interf	Cy5 fluor confirm
COc1ccccc1N(CC(=O)Nc1c(C)cccc1C)S(=O)(=O)c1ccccc1	6	1	x	x	x	x
CCCc1cc(=O)n2[nH]c(-c3cccc(C)c3)cc2n1	19	1	x	x	x	x
COc1ccccc1OCCn1cc(C=C2C(=O)N(C)C(=O)N(C)C2=O)c2ccccc21	11	0.92	x	x	x	x
COc1ccc(CNS(=O)(=O)c2ccc(C)cc2)cc1	7	0.99	x	x	x	x
O=C(/C=C/c1ccccc1)NC(=S)Nc1cccc(NC(=O)c2ccco2)c1	-17	1.1	x	x	x	x
Cc1ccc(C(=O)Oc2cccc(C3C4=C(CC(C)(C)CC4=O)NC4=C3C(=O)c3ccccc34)c2)cc1 (stereo not drawn)	9	0.97	x	x	x	x
O=C(O)CCn1c(O)c(C2=c3cc([N+](=O)[O-])ccc3=NC2=O)sc1=S	28	0.94	9	28	0.93	0.77*
O=C(NC(Nc1ccc([N+](=O)[O-])cc1)C(Cl)(Cl)Cl)c1cccc(I)c1 (stereo not drawn)	8	1	x	x	x	x
O=C(NC(=S)N1CCOCC1)c1ccccc1	110*	0.4*	0	-7	0.98	0.97
CC(C)COc1ccc(C(=O)Nc2cccc3ccccc23)cc1	23	1.1	x	x	x	x
